Reference: PubChem BioAssay
Unmarked numbers belong to inactive results. How the calls were made is not given here.

Biological target: Pantothenate synthetase (Mycobacterium tuberculosis (strain ATCC 25618 / H37Rv)) (UniProt P9WIL5)
Test: Coupled enzyme confirmation of inhibitors against recombinant Mtb PanC (AID 375);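 further: 0% = full reaction with vehicle and 100% = no enzyme background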
Details: coupled enzyme assay; at 10 µM, active compounds read high

Pantothenate synthetase (Mycobacterium tuberculosis (strain ATCC 25618 / H37Rv)), sequence (P9WIL5 whole entry, looked up): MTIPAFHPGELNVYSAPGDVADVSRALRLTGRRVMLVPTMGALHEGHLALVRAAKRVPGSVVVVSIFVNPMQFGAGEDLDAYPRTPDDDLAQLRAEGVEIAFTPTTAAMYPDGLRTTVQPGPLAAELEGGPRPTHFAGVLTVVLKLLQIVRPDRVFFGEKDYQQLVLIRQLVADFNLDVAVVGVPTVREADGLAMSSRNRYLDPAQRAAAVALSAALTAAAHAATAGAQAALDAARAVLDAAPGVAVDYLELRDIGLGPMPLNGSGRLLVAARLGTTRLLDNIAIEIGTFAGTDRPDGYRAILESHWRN

Structure (SMILES) | inhibition
C=C(C)CSc1nnc(-c2cccc(S(=O)(=O)N(C)C)c2)n1-c1cc(OC)ccc1OC | 1%
CC1N=C2c3ccccc3N=C(SCc3cc(=O)n4cc(Cl)ccc4n3)N2C1=O (configuration not stated) | 2%
COc1ccccc1-c1coc2c(CN3CCN(CCO)CC3)c(O)ccc2c1=O | 0%
O=C(O)C1CCCCC1C(=O)Nc1ccccn1 (configuration not stated) | 0%
CCOC(=O)c1sc2nc(NC(=O)C(C)(C)C)sc2c1C | 8%
COC(=O)c1cn(C(=O)OC)c2ccccc12 | 7%
NC(=O)C1(N2CCCCC2)CCN(C2CC(=O)N(Cc3cccs3)C2=O)CC1 (configuration not stated) | 0%
CCOC(=O)C1CCN(c2c(N3CCCC(C(=O)OCC)C3)c(=O)c2=O)CC1 (configuration not stated) | 6%
O=C(COC(=O)c1cnccn1)c1ccc(OC(=O)c2ccccc2)cc1 | 0%
CCNc1nc(OC)nc(Oc2ccc(=O)n(-c3ccccc3)n2)n1 | 4%
CCOc1cccc(Oc2ccc(C(F)(F)F)cn2)c1 | 0%
COc1ccc(CC(=O)NCc2cccs2)cc1 | 3%
O=C(NC12CC3CC(CC(C3)C1)C2)C1CCCN1C(=O)NC1CCCCC1 (configuration not stated) | 0%
Cn1c(=O)c2c(nc(NCc3ccccc3)n2CCCc2ccccc2)n(C)c1=O | 0%
Nc1ccc(S(=O)(=O)Nc2ccccn2)cc1 | 0%
O=C(CSc1nnc(Cc2ccccc2)n1-c1cccc(Cl)c1)N1CCOCC1 | 0%
O=C(N1CCOCC1)N1CCC(NC(=O)C23CC4CC(CC(C4)C2)C3)CC1 | 0%
